Reference: PubChem BioAssay
Calls of active or inactive are those of the source. The rule behind the calls is not given here.

target: Pantothenate synthetase (Mycobacterium tuberculosis (strain ATCC 25618 / H37Rv)) (UniProt P9WIL5); experiment: Coupled enzyme confirmation of inhibitors against recombinant Mtb PanC (AID 375); conditions: coupled enzyme assay; at 10 µM, active compounds read high;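 note: 0% = full reaction with vehicle and 100% = no enzyme background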
Sequence (P9WIL5 whole entry, looked up): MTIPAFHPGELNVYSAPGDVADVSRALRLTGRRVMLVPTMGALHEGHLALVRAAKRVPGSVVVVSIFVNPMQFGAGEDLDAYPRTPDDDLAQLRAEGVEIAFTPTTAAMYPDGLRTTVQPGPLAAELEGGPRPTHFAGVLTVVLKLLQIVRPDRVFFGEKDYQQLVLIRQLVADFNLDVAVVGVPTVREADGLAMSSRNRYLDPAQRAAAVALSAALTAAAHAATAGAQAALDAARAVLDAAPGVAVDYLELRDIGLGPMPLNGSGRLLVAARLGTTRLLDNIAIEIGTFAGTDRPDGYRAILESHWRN

SMILES | inhibition
Cc1ccc(NC(=O)CCC(=O)O)cc1F | 0% (inactive)
CS(=O)(=O)N(Cc1nc2sc3c(c2c(=O)[nH]1)CCCC3)C1CCCCC1 | 0% (inactive)
CCCSc1ccc2nc(NC(=O)OC)[nH]c2c1 | 0% (inactive)
Cc1cccc(N2C(=O)CC(Sc3nc(C)c4c(n3)CCCC4)C2=O)c1 (configuration not stated) | 0% (inactive)
O=C(c1cc2n(n1)C(C(F)(F)F)CC(c1ccc(Cl)cc1)N2)N1CCCC1 (configuration not stated) | 5% (inactive)
O=C(CN(Cc1ccco1)C(=O)CNS(=O)(=O)c1ccc(Cl)cc1)NCc1ccc(F)cc1 | 3% (inactive)
CC(=O)OC1c2ccccc2C(=O)N1Cc1ccccc1Cl (configuration not stated) | 0% (inactive)
CCC(=O)c1cc(F)c(N2CCN(C(=O)c3ccco3)CC2)cc1C | 7% (inactive)
NC(=O)c1cc(-c2ccccc2)nc(N2CCOCC2)n1 | 0% (inactive)
O=C(C1CCCN(S(=O)(=O)c2ccc(Br)s2)C1)N1CCCCCC1 (configuration not stated) | 0% (inactive)
Cc1ccc2nc(-c3ccc(S(=O)(=O)N4CCOCC4)cc3)cn2c1 | 0% (inactive)
CCn1c(SCC(=O)Nc2ccc(C(=O)OC)cc2)nnc1-c1cccs1 | 3% (inactive)
CCCOC(=O)/C(C(N)=NCc1ccccc1)=C(\O)OCCC | 0% (inactive)
Cc1nnc2n(Cc3ccccc3)c(=O)c3c4c(sc3n12)COC(C(C)C)C4 (configuration not stated) | 0% (inactive)
Cc1[nH]c(=O)[nH]c(=O)c1S(=O)(=O)N1CCN(c2cccc(Cl)c2)CC1 | 1% (inactive)
O=C(CSc1nc2ccc(Cl)cc2[nH]1)NCc1ccco1 | 0% (inactive)
COc1cc(S(=O)(=O)NC2CCCCC2)ccc1Cl | 1% (inactive)
